These results are taken from the supplement of paper PMC4100887.

± gives the standard deviation of the averaged measurements.

The test deals with IMR-90. As to the kind of experiment: relative cell viability (ATPlite) vs untreated control (fraction); higher = less toxic. The following applies: 1 µM; 72 h. Background: In ATP-based viability assays light output follows the ATP content of the culture.
For the molecule `O=C1c2ccccc2-c2nc3nnnn3nc21` [PDK1/Akt/Flt Dual Pathway Inhibitor], the relative cell viability worked out at 0.856 ± 0.069.
The result for `CS(=O)(=O)c1ccc(-c2nc(-c3ccc(F)cc3)c(-c3ccncc3)[nH]2)cc1` reads 1.03 ± 0.08; that for `O=C1NC(=O)C(c2cn(CCCO)c3ncccc23)=C1c1cnccn1` [GSK-3b Inhibitor XI], 1.02 ± 0.054; that for `COc1cc(SC)ccc1C(=O)N1CCC(Cc2ccccc2)CC1` [p38 MAP Kinase Inhibitor VI, JX401], 1.03 ± 0.094.
To `CC(C)(C)c1nc2c3cc[nH]c(=O)c3c3cc(F)ccc3c2[nH]1` [JAK Inhibitor I] belongs 1.01 ± 0.045; to `COc1ccc(CNc2nc(N(CCO)CCO)nc3c2ncn3C(C)C)cc1` [Cdk2 Inhibitor III], 0.927 ± 0.086; to `O=c1c(O)c(-c2ccc(O)c(O)c2)oc2cc(O)c(O)c(O)c12` [Quercetagetin], 0.88 ± 0.16.
The result for `Cc1ncc2ccccc2c1C#N` [4-Cyano-3-methylisoquinoline] reads 0.955 ± 0.066; that for `Cn1cc(C2=C(c3cn(CCCSC(=N)N)c4ccccc34)C(=O)NC2=O)c2ccccc21`, 0.967 ± 0.2; that for `COc1cc2ncc(-c3ccccc3)nc2cc1OC`, 1.1 ± 0.066.
As to `c1nc2c(NC3CCCCC3)nc(Nc3ccc(N4CCOCC4)cc3)nc2[nH]1` [Reversine], the relative cell viability is 0.936 ± 0.08.
The result for `CC(=O)c1ccc(N2CCOCC2)cc1O` [DNA-PK Inhibitor III] reads 1.02 ± 0.093.
`OCC(O)CCO/N=C1\C(c2c(O)[nH]c3ccccc23)=Nc2ccccc21` (configuration not stated) [Indirubin Derivative E804] came in with a relative cell viability of 0.974 ± 0.098.
The result for `O=c1c2ccccc2[nH]c(=S)n1CCN1CCC(=C(c2ccc(F)cc2)c2ccc(F)cc2)CC1` [Diacylglycerol Kinase Inhibitor II] reads 0.995 ± 0.097; that for `CCCCc1c(-c2ccc(OC)cc2)[nH]c2nccnc12` [Aloisine, RP106], 0.897 ± 0.069.
The result for `CC(=O)O/N=C1/C(c2c(O)[nH]c3cc(Br)ccc23)=Nc2ccccc21` [GSK-3 Inhibitor X] reads 0.903 ± 0.052; that for `CCN(CC)CCCCN1c2ccccc2Oc2ccc(Cl)cc21` [Akt Inhibitor X], 0.889 ± 0.093.
The result for `NS(=O)(=O)c1ccc(N=Nc2c(O)[nH]c3ccc(Br)cc23)cc1` [Cdk2 Inhibitor II] reads 1.22 ± 0.2; that for `COc1nccc(-c2c(-c3ccc(F)cc3)ncn2C2CCC(O)CC2)n1` (configuration not stated), 0.964 ± 0.038; that for `O=C1Nc2ccc(Cl)cc2/C1=C/c1cc(Cl)c(O)c(Cl)c1` [PKR Inhibitor, Negative Control], 0.968 ± 0.089.
Turning to `NC(=O)Nc1cc(-c2ccccc2)sc1C(N)=O` [IKK-2 Inhibitor XI], the relative cell viability came out at 0.982 ± 0.094.
To `O=C(c1ccc(Nc2nccc(-c3cc4ccccc4s3)n2)cc1)N1CCC(N2CCCC2)CC1` [IKK Inhibitor VII] belongs 0.972 ± 0.066; to `CC[n+]1c(/C=C/N(C)c2ccccc2)n(-c2ccccc2)c2ccc(-c3nc4ccccc4s3)cc21` [Akt Inhibitor IV], 0.924 ± 0.1; to `CCC(CO)Nc1nc(NCc2ccccc2)c2ncn(C(C)C)c2n1` [Roscovitine, (S)-Isomer], 1.04 ± 0.054.
To `CNc1cc2c(Nc3cccc(Br)c3)ncnc2cn1` belongs 1.04 ± 0.053; to `Cc1cc(Nc2nc(-c3ccccc3)nc3ccccc23)n[nH]1` [GSK-3 Inhibitor XIII], 1 ± 0.059.
As to `CCN(CC)C(=O)c1ccc(Nc2nc(OCC3CCCCC3)c3[nH]cnc3n2)cc1` [Cdk2 Inhibitor IV, NU6140], the relative cell viability is 1.03 ± 0.076.
To `COc1cc2ncnc(N3CCN(C(=O)Nc4ccc(Oc5ccccc5)cc4)CC3)c2cc1OC` [PDGF Receptor Tyrosine Kinase Inhibitor III] belongs 1.01 ± 0.086; to `Cn1cnc2cc3c(Nc4cccc(Br)c4)ncnc3cc21`, 0.973 ± 0.054.
The result for `Nc1nc(Nc2ccc(S(N)(=O)=O)cc2)nn1C(=S)Nc1c(F)cccc1F` [Cdk1/2 Inhibitor III] reads 1.11 ± 0.082; that for `CCOc1nc(NC(=O)Cc2cc(OC)ccc2OC)cc(N)c1C#N` [JNK Inhibitor VIII], 0.992 ± 0.081; that for `NC(=O)Nc1sc(-c2ccccc2)cc1C(N)=O` [IKK-2 Inhibitor VI], 0.942 ± 0.1.
